This note sets out measurements from PubChem BioAssay.

The structures appear in SMILES notation. Active and inactive are the calls of the source. Unless noted, how the calls were made is not given here.

For assay [1], the system named is XIP peptide (Xip251-270) binding. The assay can be described thus: XIP fragment 251-270 binding compounds – biochemical, small-molecule microarray, fluorescence 635/667 nm, 0.1 µg/mL protein, primary screen (AID 1182). As to conditions: fluorescent protein binding, 635 nm, higher = more signal, called active from +8 up or from −8 down.
A further assay relates to XIP peptide (Xip251-270). Nature of the assay: compounds binding XIP fragment 251-270 – biochemical, small-molecule microarray, fluorescence 635/667 nm, 0.5 µg/mL protein, primary screen (AID 1183). As to conditions: fluorescence 635 nm, higher = more signal.
Assay [2] is described as follows: blood-stage malaria parasite viability loss – strain 3D7, DAPI fluorescence, 100 nL, primary screen (AID 1184).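 Further: parasites grown inside human red blood cells in medium with human serum.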 Particulars: P. falciparum 3D7 growth, 3 d, higher = more signal.
Assay [3] concerns the target Homeobox protein Hox-A13 (Mus musculus) (UniProt Q62424). Nature of the assay: disruptors of Hoxa13 oligonucleotide interaction – biochemical, fluorescence polarization, labeled oligonucleotide, primary screen (AID 1185). As to conditions: Hoxa13:DNA binding, 15 min, higher = more signal, called active from +8 up or from −8 down.
Assay [4] in a line: blockers of DNA damage checkpoint Chk1 activation – imaging, HeLa, hydroxyurea, phospho-Chk1 antibody, percent positive cells, primary screen (AID 1186). As to conditions: hydroxyurea-induced phospho-Chk1 immunofluorescence imaging, higher = more signal.
Assay [5] in a line: blockers of DNA damage checkpoint Chk1 activation – imaging, HeLa, hydroxyurea, phospho-Chk1 nuclear intensity, primary screen (AID 1187). Particulars: hydroxyurea-induced phospho-Chk1 immunofluorescence imaging, higher = more signal.

Chain of Homeobox protein Hox-A13 (Mus musculus) (Q62424 whole entry, looked up): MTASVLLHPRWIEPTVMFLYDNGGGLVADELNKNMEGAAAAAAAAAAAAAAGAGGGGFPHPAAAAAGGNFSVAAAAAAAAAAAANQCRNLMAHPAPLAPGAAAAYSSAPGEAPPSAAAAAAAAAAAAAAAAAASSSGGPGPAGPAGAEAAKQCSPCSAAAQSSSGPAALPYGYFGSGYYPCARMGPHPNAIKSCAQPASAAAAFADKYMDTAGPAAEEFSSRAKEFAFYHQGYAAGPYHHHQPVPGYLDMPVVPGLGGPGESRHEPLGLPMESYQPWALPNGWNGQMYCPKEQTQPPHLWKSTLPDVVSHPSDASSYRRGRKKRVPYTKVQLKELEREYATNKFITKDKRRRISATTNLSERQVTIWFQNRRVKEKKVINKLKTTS

Take `COc1ccc(CCNC(=O)[C@@H]2c3ccccc3C(=O)N(Cc3ccccc3Cl)[C@H]2c2ccc(CO)cc2)cc1`: the composite z-score in assay [1] was 0.187 (inactive); in the assay with XIP peptide (Xip251-270), 0.431. Besides, the z-score in assay [2] is 0.263; in assay [3], -3.28 (inactive); in assay [4], 0.139 (inactive); in assay [5], 0.595 (inactive).
With `O=C1C[C@@](C(=O)NCCN2CCOCC2)(c2ccc([N+](=O)[O-])cc2)[C@@H](c2ccc(CO)cc2I)N1CC12CC3CC(CC(C3)C1)C2`, the composite z-score is 0.634 (inactive) in assay [1] and 0.761 in the assay on XIP peptide (Xip251-270). Besides, the z-score in assay [2] is -2.04; in assay [3] it was -3.99 (inactive); in assay [4], -0.894 (inactive); in assay [5] it was -1.24 (inactive).
For the compound `COCCCNC(=O)[C@@]1(C)c2ccccc2C(=O)N(C(C)C)[C@H]1c1ccc(CO)cc1`, the composite z-score in assay [1] is -0.102 (inactive); in the assay with XIP peptide (Xip251-270) it was 0.246. The z-score is -0.176 in assay [2], -1.71 (inactive) in assay [3], -0.123 (inactive) in assay [4] and -0.397 (inactive) in assay [5].
For `CCCCCN1CC=CC23O[C@@H]4C=CCCOC(=O)C4[C@H]2C(=O)N(CCCCCO)[C@@H]3C1=O` (stereo partly drawn), the composite z-score in assay [1] is 0.382 (inactive); in the assay on XIP peptide (Xip251-270) it was -0.0494. In addition, the z-score in assay [2] is 0.798; in assay [3], -4.21 (inactive); in assay [4], 0.251 (inactive); in assay [5] it was 0.408 (inactive).
With `CCC(CC)C(O)C1C=CC2C(=O)NC(=O)C2N1Nc1ccccn1` (stereo not drawn), the composite z-score is -0.471 (inactive) in assay [1] and 0.579 in the assay on XIP peptide (Xip251-270). In addition, the z-score in assay [2] was -0.3; in assay [3], -0.375 (inactive); in assay [4], 0.933 (inactive); in assay [5], 0.481 (inactive).
As to `Cc1nc2cc(Br)ccc2c(=O)o1`, the values for the composite z-score (in assay [1]; in the assay on XIP peptide (Xip251-270)) were 0.312 (inactive) and 0.139, respectively. The z-score in assay [2] was -0.973; in assay [3], 0.0804 (inactive); in assay [4], -0.131 (inactive); in assay [5] it was 0.134 (inactive).
For the compound `O=C(CS)NCCCCCCNC(=O)[C@@H]1C[C@@H]2C(=O)N[C@@H](Cc3ccccc3)C(=O)N2[C@@H]1c1cccc(OCCO)c1`, the figures for the composite z-score (in assay [1]; in the assay with XIP peptide (Xip251-270)) were 0.644 (inactive) and 0.763, respectively. Also, the z-score in assay [2] was 1.17; in assay [3], -2.64 (inactive); in assay [4], 0.835 (inactive); in assay [5], 1.17 (inactive).
With `COc1ccc(C(O)C2C=CC3C(=O)N(Cc4ccccc4)C(=O)C3N2n2cnnc2)cc1OCc1ccccc1` (stereo not drawn), the composite z-score in assay [1] is 0.442 (inactive); with XIP peptide (Xip251-270) it was 0.159. For the same compound, the z-score in assay [2] was -0.951; in assay [3], -2.23 (inactive); in assay [4], -0.537 (inactive); in assay [5], -0.462 (inactive).
For `NC(=O)NCC#Cc1ccc2c(c1)[C@]1(C(=O)N2)[C@H](C(N)=O)[C@H]2C(=O)O[C@H](c3ccccc3)[C@H](c3ccccc3)N2[C@@H]1c1ccc(O)cc1`, the composite z-score in assay [1] is 1.49 (inactive); in the assay with XIP peptide (Xip251-270) it was 0.109. Besides, the z-score was -0.19 in assay [2], -5.36 (inactive) in assay [3], 0.0619 (inactive) in assay [4] and 0.044 (inactive) in assay [5].
As for `CC(C)C(O)C1C=CC2C(=O)NC(=O)C2N1Nc1ccc(Cl)cc1Cl` (stereo not drawn), the composite z-score in assay [1] is 0.471 (inactive); in the assay with XIP peptide (Xip251-270) it was -0.615. For the same compound, the z-score in assay [2] is 0.0359; in assay [3], -3.95 (inactive); in assay [4] it was 0.998 (inactive); in assay [5], 0.237 (inactive).
Regarding `C=C[C@H](C)[C@@H](OC(=O)Nc1ccc(OC)cc1)c1ccc(O)c2ccccc12`, the composite z-score in assay [1] is 0.863 (inactive); in the assay on XIP peptide (Xip251-270), 0.251. The z-score was 0.0221 in assay [2], -4.35 (inactive) in assay [3], -0.025 (inactive) in assay [4] and 0.099 (inactive) in assay [5].
With `C=CCN1C(=O)[C@@]2(Cc3ccccc31)N=C(c1ccc(OCCCO)cc1)O[C@H]2c1ccccc1`, the composite z-score is 0.619 (inactive) in assay [1] and 0.801 in the assay with XIP peptide (Xip251-270). Further, the z-score was -1.16 in assay [2], -4.35 (inactive) in assay [3], -0.456 (inactive) in assay [4] and -0.416 (inactive) in assay [5].
For `COc1cc(C(O)C2C=CC3C(=O)NC(=O)C3N2Nc2ccccn2)cc(OC)c1OC` (stereo not drawn), the values for the composite z-score (in assay [1]; in the assay with XIP peptide (Xip251-270)) were -0.0962 (inactive) and 0.405, respectively. For the same compound, the z-score in assay [2] was 1.26; in assay [3] it was -2.19 (inactive); in assay [4], 0.209 (inactive); in assay [5], 0.228 (inactive).
Consider `COCCOC(=O)N1C(=O)[C@@]2(c3ccccc31)[C@H](c1ccc(O)cc1)N1[C@H](c3ccccc3)[C@H](c3ccccc3)OC(=O)[C@H]1[C@@H]2C(=O)Nc1nc2ccccc2s1`, for which the figures for the composite z-score (in assay [1]; in the assay on XIP peptide (Xip251-270)) were 0.343 (inactive) and 0.78, respectively. Also, the z-score in assay [2] was 0.194; in assay [3], -0.526 (inactive); in assay [4], -0.0228 (inactive); in assay [5], 0.221 (inactive).
As for `CO[C@H]1O[C@H](CO)[C@@H](OC(=O)Nc2ccccc2)[C@H](OC(=O)Nc2ccccc2)[C@@H]1OC(=O)Nc1ccccc1`, the composite z-score in assay [1] was 0.228 (inactive); in the assay with XIP peptide (Xip251-270), 0.642. In addition, the z-score in assay [2] was -1.43; in assay [3] it was -6.12 (inactive); in assay [4], 0.0303 (inactive); in assay [5], 0.502 (inactive).
For the compound `C=CCNC(=O)[C@H]1[C@@H]2C(=O)O[C@@H](c3ccccc3)[C@@H](c3ccccc3)N2[C@@H](c2ccccc2OCCO)[C@]12C(=O)Nc1ccc(C#CCC(C(=O)OC)C(=O)OC)cc12`, the composite z-score in assay [1] is 0.924 (inactive); in the assay with XIP peptide (Xip251-270), 0.737. The z-score is -2.25 in assay [2], -2.6 (inactive) in assay [3], -0.0106 (inactive) in assay [4] and 0.259 (inactive) in assay [5].
As for `CCCC[C@@H]1C[C@H]1[C@@H](NC(=O)c1ccco1)c1ccc(-c2ccccc2)cc1`, the composite z-score was -0.781 (inactive) in assay [1] and -0.321 in the assay on XIP peptide (Xip251-270). For the same compound, the z-score in assay [2] is -0.937; in assay [3], 0.141 (inactive); in assay [4], 0.353 (inactive); in assay [5], 0.0955 (inactive).
Take `CCOC(=O)C1=C[C@@H](C(C)(C)C)N(S(=O)(=O)c2ccc(C)cc2)[C@H]1c1ccc(F)cc1`: the composite z-score in assay [1] is 0.475 (inactive); in the assay on XIP peptide (Xip251-270), 0.106. In addition, the z-score in assay [2] is -1.92; in assay [3] it was -0.636 (inactive); in assay [4], -0.324 (inactive); in assay [5] it was -0.725 (inactive).
